How the values were obtained:
[1] = molecular target: T1, Tyrosine-protein kinase receptor TYRO3 (Homo sapiens) (UniProt Q06418); conditions: at 1 µM
T1 sequence (whole entry): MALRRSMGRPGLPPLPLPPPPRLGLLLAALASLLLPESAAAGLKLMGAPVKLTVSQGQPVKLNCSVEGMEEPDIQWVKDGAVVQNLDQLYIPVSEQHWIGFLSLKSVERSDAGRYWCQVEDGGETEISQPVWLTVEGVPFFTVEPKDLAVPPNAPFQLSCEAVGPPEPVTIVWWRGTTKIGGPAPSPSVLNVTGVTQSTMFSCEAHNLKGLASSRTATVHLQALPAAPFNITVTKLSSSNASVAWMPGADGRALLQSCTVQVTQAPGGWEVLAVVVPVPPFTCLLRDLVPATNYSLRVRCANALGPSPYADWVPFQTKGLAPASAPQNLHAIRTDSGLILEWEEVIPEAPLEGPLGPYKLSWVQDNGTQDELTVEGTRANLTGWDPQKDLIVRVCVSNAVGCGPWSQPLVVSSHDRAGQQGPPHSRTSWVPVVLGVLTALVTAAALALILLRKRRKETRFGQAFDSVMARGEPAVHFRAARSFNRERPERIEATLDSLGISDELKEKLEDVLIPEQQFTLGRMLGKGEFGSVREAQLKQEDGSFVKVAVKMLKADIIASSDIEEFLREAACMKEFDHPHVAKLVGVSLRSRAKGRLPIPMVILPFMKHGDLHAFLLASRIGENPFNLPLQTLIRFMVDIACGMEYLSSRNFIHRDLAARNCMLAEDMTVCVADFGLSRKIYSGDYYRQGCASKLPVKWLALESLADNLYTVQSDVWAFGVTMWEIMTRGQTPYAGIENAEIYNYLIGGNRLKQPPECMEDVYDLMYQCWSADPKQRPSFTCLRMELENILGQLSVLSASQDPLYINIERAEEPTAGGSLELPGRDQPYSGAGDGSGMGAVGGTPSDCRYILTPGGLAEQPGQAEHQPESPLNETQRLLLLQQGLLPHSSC

[2] = molecular target: Tyrosine-protein kinase Yes (Homo sapiens) (UniProt P07947); conditions: at 0.1 µM
[3] = molecular target: Tyrosine-protein kinase Yes (Homo sapiens) (UniProt P07947); conditions: at 1 µM
[4] = molecular target: T2, Tyrosine-protein kinase ZAP-70 (Homo sapiens) (UniProt P43403); conditions: at 1 µM
T2 sequence (whole entry): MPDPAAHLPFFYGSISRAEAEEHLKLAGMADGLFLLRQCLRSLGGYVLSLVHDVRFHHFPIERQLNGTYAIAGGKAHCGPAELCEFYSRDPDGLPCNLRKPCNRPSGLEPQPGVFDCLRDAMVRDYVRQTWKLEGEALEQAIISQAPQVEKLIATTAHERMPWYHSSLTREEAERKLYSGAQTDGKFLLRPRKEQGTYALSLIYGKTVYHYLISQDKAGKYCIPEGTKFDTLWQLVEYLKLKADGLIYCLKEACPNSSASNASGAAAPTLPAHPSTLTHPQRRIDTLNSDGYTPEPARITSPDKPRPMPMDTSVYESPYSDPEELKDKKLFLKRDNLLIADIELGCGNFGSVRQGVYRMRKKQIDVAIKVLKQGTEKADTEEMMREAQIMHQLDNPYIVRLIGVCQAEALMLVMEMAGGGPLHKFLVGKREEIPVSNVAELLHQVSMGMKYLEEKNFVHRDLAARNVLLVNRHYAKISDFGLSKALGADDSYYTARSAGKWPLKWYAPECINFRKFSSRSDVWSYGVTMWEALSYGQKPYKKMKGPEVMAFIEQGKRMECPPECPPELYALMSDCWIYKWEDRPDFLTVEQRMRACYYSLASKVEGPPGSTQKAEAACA

[5] = molecular target: Serine/threonine-protein kinase B-raf (Homo sapiens) (UniProt P15056); conditions: at 0.1 µM
[6] = molecular target: Serine/threonine-protein kinase B-raf (Homo sapiens) (UniProt P15056); conditions: at 1 µM
[7] = system: Serine/threonine-protein kinase B-raf (Homo sapiens), P15056 [V600E]; conditions: at 0.1 µM
[8] = system: Serine/threonine-protein kinase B-raf (Homo sapiens), P15056 [V600E]; conditions: at 1 µM
[9] = molecular target: RAF proto-oncogene serine/threonine-protein kinase (Homo sapiens) (UniProt P04049); conditions: at 0.1 µM
[10] = molecular target: RAF proto-oncogene serine/threonine-protein kinase (Homo sapiens) (UniProt P04049); conditions: at 1 µM
[11] = molecular target: T3, Interleukin-1 receptor-associated kinase 4 (Homo sapiens) (UniProt Q9NWZ3); conditions: at 0.1 µM
T3 sequence (whole entry): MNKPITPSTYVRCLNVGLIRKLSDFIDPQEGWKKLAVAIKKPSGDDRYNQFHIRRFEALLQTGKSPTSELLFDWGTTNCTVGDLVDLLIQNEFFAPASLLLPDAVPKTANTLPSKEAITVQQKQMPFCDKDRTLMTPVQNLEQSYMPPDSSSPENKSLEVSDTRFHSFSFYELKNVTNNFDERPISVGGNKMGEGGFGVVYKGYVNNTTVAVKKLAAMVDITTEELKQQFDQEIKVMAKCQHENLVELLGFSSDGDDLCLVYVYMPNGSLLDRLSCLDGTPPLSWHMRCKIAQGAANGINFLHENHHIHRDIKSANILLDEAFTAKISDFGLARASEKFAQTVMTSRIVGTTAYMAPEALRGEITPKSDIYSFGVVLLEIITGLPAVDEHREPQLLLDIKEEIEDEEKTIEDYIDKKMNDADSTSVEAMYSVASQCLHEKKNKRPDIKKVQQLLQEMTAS

[12] = molecular target: T3, Interleukin-1 receptor-associated kinase 4 (Homo sapiens); conditions: at 1 µM
[13] = molecular target: Leucine-rich repeat serine/threonine-protein kinase 2 (Homo sapiens) (UniProt Q5S007); conditions: at 0.1 µM
[14] = molecular target: Leucine-rich repeat serine/threonine-protein kinase 2 (Homo sapiens) (UniProt Q5S007); conditions: at 1 µM
[15] = system: Leucine-rich repeat serine/threonine-protein kinase 2 (Homo sapiens), Q5S007 [G2019S]; conditions: at 0.1 µM
[16] = system: Leucine-rich repeat serine/threonine-protein kinase 2 (Homo sapiens), Q5S007 [G2019S]; conditions: at 1 µM
[17] = molecular target: T2, Tyrosine-protein kinase ZAP-70 (Homo sapiens); conditions: at 0.1 µM

RAF proto-oncogene serine/threonine-protein kinase (Homo sapiens), sequence (P04049 whole entry): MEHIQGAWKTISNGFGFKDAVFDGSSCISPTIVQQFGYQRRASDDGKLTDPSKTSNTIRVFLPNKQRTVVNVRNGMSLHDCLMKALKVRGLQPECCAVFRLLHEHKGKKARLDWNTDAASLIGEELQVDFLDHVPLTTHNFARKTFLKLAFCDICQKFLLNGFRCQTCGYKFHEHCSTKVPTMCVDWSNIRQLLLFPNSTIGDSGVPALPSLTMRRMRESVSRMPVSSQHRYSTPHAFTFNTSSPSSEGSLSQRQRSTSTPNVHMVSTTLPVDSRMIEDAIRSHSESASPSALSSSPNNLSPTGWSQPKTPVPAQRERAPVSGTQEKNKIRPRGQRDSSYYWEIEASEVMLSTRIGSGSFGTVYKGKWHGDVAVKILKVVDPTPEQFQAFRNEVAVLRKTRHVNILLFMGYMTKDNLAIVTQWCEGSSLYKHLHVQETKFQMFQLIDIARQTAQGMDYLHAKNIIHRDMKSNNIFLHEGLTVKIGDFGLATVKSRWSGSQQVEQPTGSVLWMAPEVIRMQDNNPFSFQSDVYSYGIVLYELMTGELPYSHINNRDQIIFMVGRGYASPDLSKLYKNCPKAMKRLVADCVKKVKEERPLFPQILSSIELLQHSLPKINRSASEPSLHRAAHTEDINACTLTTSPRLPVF
Serine/threonine-protein kinase B-raf (Homo sapiens), P15056 [V600E], sequence (P15056 whole entry V600E): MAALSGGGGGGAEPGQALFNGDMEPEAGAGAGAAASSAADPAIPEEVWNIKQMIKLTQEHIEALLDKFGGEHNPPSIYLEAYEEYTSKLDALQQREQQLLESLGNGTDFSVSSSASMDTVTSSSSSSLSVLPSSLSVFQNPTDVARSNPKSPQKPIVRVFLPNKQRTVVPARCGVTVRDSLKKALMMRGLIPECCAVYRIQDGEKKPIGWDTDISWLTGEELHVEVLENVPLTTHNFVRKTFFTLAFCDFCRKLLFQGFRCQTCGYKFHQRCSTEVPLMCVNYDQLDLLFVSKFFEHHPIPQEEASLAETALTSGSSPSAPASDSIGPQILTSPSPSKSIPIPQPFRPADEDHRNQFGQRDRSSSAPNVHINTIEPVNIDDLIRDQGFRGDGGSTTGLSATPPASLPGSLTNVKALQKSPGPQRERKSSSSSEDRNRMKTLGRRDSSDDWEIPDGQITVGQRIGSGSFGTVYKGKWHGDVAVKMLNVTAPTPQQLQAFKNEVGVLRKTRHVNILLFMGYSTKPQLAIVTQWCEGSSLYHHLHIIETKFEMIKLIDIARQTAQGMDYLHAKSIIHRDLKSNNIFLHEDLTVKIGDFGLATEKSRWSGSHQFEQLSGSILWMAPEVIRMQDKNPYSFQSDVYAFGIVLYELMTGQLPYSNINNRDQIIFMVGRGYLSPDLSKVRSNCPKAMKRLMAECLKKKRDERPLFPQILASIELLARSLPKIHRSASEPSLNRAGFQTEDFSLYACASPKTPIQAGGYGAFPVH
Tyrosine-protein kinase Yes (Homo sapiens), sequence (P07947 2-543 limits assumed): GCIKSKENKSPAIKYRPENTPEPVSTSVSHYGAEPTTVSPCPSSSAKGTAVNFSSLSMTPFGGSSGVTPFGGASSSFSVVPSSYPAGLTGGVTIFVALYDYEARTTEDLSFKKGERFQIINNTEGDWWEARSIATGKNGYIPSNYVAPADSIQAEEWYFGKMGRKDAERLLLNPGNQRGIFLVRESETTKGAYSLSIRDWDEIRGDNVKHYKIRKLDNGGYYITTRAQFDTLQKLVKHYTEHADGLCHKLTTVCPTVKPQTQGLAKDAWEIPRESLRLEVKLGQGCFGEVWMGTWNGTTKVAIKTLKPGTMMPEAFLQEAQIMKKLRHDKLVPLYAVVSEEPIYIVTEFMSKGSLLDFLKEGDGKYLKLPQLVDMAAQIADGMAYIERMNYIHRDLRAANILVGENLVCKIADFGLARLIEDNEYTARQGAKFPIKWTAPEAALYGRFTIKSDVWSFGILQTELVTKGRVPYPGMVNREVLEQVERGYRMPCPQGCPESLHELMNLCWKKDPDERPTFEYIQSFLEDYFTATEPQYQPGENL
Leucine-rich repeat serine/threonine-protein kinase 2 (Homo sapiens), Q5S007 [G2019S], sequence (Q5S007 whole entry G2019S): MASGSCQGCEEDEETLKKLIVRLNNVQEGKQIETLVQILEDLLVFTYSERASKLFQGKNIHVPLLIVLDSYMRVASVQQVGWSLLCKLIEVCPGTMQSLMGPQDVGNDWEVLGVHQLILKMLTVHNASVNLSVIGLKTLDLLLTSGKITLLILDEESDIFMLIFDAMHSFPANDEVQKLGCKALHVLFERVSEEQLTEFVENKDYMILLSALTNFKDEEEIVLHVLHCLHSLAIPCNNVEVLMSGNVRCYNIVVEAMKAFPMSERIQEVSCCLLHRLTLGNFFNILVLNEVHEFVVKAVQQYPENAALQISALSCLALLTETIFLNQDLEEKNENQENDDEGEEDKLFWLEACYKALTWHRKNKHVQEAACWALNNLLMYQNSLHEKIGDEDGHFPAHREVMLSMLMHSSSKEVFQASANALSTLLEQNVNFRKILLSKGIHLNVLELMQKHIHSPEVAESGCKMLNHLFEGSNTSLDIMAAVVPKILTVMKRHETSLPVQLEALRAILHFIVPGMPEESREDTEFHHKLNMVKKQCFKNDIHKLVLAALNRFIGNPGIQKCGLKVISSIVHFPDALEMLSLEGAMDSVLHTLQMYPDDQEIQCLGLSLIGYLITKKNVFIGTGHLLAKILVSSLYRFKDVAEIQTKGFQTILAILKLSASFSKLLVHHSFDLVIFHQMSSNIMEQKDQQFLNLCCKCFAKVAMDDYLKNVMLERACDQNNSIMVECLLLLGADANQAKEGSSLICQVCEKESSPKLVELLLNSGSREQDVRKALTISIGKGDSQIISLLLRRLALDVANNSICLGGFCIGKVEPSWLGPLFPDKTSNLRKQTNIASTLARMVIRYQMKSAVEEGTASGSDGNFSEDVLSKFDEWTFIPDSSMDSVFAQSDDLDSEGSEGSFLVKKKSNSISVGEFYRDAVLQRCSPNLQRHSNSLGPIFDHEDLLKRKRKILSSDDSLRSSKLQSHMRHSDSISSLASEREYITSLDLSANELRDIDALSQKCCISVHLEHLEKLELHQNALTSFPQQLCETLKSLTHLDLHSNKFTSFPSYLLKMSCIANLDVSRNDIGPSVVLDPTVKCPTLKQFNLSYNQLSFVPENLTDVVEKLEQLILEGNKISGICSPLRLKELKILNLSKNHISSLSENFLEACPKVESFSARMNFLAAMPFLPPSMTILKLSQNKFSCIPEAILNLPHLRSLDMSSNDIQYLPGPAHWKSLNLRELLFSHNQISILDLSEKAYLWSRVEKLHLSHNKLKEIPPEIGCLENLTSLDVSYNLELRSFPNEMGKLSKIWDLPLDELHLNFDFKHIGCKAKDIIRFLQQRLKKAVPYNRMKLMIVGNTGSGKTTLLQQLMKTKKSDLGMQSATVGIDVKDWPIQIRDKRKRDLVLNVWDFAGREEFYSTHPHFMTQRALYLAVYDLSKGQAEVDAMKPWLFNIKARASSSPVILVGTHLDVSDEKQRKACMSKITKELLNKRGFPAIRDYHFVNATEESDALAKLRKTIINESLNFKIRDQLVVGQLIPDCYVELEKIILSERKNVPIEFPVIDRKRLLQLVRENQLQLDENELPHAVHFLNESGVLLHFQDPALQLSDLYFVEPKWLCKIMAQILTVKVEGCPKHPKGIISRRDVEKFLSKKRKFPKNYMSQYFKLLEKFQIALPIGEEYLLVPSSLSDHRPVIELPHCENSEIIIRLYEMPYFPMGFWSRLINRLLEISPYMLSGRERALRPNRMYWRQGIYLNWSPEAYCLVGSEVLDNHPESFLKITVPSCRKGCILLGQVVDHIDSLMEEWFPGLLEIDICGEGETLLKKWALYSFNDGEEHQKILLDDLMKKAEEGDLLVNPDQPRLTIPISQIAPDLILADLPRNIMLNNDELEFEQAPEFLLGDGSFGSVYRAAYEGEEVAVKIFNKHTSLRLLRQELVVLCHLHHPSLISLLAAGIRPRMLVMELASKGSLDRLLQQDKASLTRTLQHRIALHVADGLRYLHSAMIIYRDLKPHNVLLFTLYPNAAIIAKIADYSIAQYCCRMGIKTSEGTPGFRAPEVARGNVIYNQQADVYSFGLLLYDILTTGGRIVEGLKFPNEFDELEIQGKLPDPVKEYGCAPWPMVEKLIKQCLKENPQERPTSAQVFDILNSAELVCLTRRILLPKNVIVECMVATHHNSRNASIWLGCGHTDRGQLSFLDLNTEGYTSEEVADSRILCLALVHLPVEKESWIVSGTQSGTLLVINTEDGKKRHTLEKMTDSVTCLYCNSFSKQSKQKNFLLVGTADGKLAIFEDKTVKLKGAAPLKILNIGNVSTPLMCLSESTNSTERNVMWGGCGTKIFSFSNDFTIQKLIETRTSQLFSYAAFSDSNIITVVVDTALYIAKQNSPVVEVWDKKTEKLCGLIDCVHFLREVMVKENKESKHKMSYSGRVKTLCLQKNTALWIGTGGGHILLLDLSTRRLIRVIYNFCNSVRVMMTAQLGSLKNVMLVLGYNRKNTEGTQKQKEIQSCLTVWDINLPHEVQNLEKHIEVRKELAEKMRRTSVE
Leucine-rich repeat serine/threonine-protein kinase 2 (Homo sapiens), sequence (Q5S007 whole entry): as the sequence (Q5S007 whole entry G2019S) above, with S2019G counted along it
Serine/threonine-protein kinase B-raf (Homo sapiens), sequence (P15056 whole entry): as the sequence (P15056 whole entry V600E) above, with E600V counted along it

Compound | inhibition [1] | inhibition [2] | inhibition [3] | inhibition [4] | inhibition [5] | inhibition [6] | inhibition [7] | inhibition [8] | inhibition [9] | inhibition [10] | inhibition [11] | inhibition [12] | inhibition [13] | inhibition [14] | inhibition [15] | inhibition [16] | inhibition [17]
CCn1c(-c2nonc2N)nc2c(C#CC(C)(C)O)ncc(OC[C@@H]3CCCN3)c21 | 1.75% | -0.57% | 2.07% | -0.24% | 0.45% | 0.01% | 0.87% | 0.05% | 3.13% | 0.33% | 0.18% | 0.53% | 0.96% | 7.88% | 2.98% | 12.5% | 
COc1cccc(COc2cc(-n3cnc4ccccc43)sc2C(N)=O)c1 | -0.77% | 0.89% | 1.25% | 0.73% | -0.39% | 1.18% | 0.3% | 1.75% | 2.33% | 0.06% | -1.12% | -1.16% | 2.35% | 14.6% | 5.15% | 31.2% | -1.78%
NS(=O)(=O)c1ccc(N/C=C2\C(=O)Nc3ccc4ncsc4c32)cc1 | 24.1% | 2.73% | 26.7% | 5.97% | 11% | 41% | 9.06% | 37.5% | -1.4% | 0.21% | 1.82% | 2.58% | 17.8% | 58.6% | 29.4% | 58.9% | -5.22%
NC(=O)c1sc(-n2cnc3cc(C(F)(F)F)ccc32)cc1OCc1ccccc1Br | 2.02% | 2.56% | 3.46% | 1.87% | 3.64% | 2.26% | 1.31% | 2.01% | 1.82% | 5.05% | 0.4% | 1.13% | 3.39% | 6.23% | 3.66% | 6.47% | -0.71%
NS(=O)(=O)c1ccc(-c2ccc3c(NC(=O)C4CC4)n[nH]c3c2)cc1 | 13% | 0.69% | 2.38% | 0.22% | 2.45% | 5.35% | 2.03% | 3.48% | 4.2% | 9.01% | -1.93% | 1.48% | 2.77% | 2.56% | 3.47% | 7.51% | 0.78%
CCn1c(-c2nonc2N)nc2c(C#CC(C)(C)O)ncc(OCC3CCNCC3)c21 | 3.34% | 2.71% | 6.72% | -3.17% | 4.38% | 2.78% | 4.23% | 2.64% | 3.07% | 1.08% | -1.36% | 1.24% | -2.92% | 5% | 1.31% | 16.7% | -3.36%
COc1cc(C=NNc2ncnc3c2cnn3Cc2ccccc2)ccc1O | 7.59% | 14.6% | 30% | 1.13% | -5.44% | -5.52% | -5.58% | -4.22% | -0.2% | 8.55% | 1.48% | -1.52% | -2.34% | 3.59% | 1.06% | 10.1% | 2.67%
CCn1c(-c2nonc2N)nc2c(C#CCN)ncc(OCCCN)c21 | 3.68% | 0.61% | 3.6% | 2.46% | -4.66% | -4.6% | -5.05% | -3.78% | 2.59% | 1.98% | 1.9% | -2% | 3.78% | 5.71% | 4.23% | 12.1% | 2.74%
COc1cccc(-n2ncc3c(N/N=C/c4ccncc4)ncnc32)c1 | 41.6% | 26.7% | 73% | 3.98% | 10.3% | 21.5% | 11% | 23.1% | -6.75% | 3.93% | 2.61% | 4.07% | 4.32% | 16.6% | 7.97% | 37.4% | 2.84%
Nc1nonc1-c1nc2cnccc2n1C1CCCCC1 | -0.87% | 1.72% | 3.33% | -0.79% | -2.13% | 4.56% | -1.6% | 5.12% | 2.21% | 13.7% | 2.08% | -1.3% | 4.67% | 20% | 9.49% | 45.5% | -2%
Fc1ccc(-c2ncn(C3CCNCC3)c2-c2ccnc(Oc3ccccc3)n2)cc1 | 0.47% | 1.72% | -0.9% | -3.08% | 2.53% | 4.3% | 2.57% | 4.15% | -1.35% | 1.07% | 0.54% | 0.35% | -5.14% | -7.49% | -2.28% | -0.98% | -4.16%
Cc1cc(-c2ccco2)cc(C)c1/C=C/c1cncc(-c2nn[nH]n2)c1 | 0.02% | 1.68% | 6.08% | 0.77% | 1.61% | 1.61% | 1.63% | 3% | -1.69% | -5.34% | -0.17% | -0.12% | 4.45% | 8.02% | 5.52% | 5.78% | -1.84%
CCn1c(-c2nonc2N)nc2c(C#CC(C)(C)O)nc(O[C@@H](CN)c3ccccc3)cc21 | 6.97% | 2.89% | 23.8% | 1.24% | -0.9% | 5.48% | -1.97% | 6.51% | -3.13% | -0.12% | 2.57% | -0.97% | 1.02% | 12.4% | 5.6% | 35.9% | 0.99%
COc1cc2c(cc1Nc1nc(Nc3ccsc3C(N)=O)c3cc[nH]c3n1)N(C(=O)CN(C)C)CCC2 |  | 1.43% | 2.18% | 1.86% | -0.02% | 1.67% | 0.32% | 0.47% | -0.98% | -4.6% | -1.66% | -1.26% | 80.8% | 86.2% | 63% | 61.2% | -0.11%

From ChEMBL document CHEMBL1961873, “Compounds: GSK PKIS; Assays: Nanosyn kinase panel” (2012)
